Compound activity: PubChem, National Center for Advancing Translational Sciences (NCATS)
Menin-MLL TR inh: displaces Texas Red mutant MLL peptide from human menin. O00255. Menin + Texas Red MLL mutant peptide, fluorescence polarization. Potency, µM (highest dose often 61.6 µM), usual class: inhibitors. hit rate 0.23% among 270,000. AID 1768; active means well fitted inhibition curve with a large enough effect in the polarisation, with a control signal flat, not every such curve was filed as active; inconclusive means small, poorly fitted or top-dose-only effect, or effect the other way, or a change in a side signal; inactive means no such curve, though single readings can be large or run the other way; the % refers to the polarisation
Target sequence (O00255 whole entry, looked up): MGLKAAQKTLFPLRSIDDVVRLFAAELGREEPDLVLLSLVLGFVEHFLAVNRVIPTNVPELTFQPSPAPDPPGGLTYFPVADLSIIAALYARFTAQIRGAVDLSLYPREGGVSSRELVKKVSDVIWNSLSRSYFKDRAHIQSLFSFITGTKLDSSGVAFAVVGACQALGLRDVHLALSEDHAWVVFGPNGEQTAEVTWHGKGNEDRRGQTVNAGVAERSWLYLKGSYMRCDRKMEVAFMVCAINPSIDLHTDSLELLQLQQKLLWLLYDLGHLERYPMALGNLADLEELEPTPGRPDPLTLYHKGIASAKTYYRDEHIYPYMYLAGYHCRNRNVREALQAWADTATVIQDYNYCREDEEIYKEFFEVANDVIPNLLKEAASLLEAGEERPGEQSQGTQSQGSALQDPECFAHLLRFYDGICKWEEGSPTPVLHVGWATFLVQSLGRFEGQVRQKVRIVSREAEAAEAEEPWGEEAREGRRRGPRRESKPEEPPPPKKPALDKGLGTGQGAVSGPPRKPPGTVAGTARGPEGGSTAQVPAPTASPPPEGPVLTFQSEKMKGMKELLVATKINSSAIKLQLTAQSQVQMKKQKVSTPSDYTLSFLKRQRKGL
Akt phos inh: blocks phosphorylation of Akt; Neuro2A IGF-stimulated pAkt S473 HTRF, 20 min; active compounds read low; activity change, % for hits at 50 µM; hit rate 0.32% among 360,000; in the data active means activity change below about -80%; inconclusive means mostly about -51% to -80%
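Neuro2A cells (4,500/well, DMEM with 0.5% FBS) were treated with compound at a single 50 µM final concentration, stimulated with 6 nM IGF for 20 min at 37 °C, and lysed. Phospho-Akt Ser473 was read by HTRF as 665/615 ratio ×10^4.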
IDH1 R132H inh: inhibitors of human mutant IDH1 R132H; O75874; IDH1-R132H enzyme, NADPH consumption, diaphorase/resazurin fluorescence; Potency, µM (top dose mostly 76.6 µM), most hits filed as inhibitors; hit rate 0.093% among 390,000; AID 602179; active means well fitted inhibition curve with a large enough effect; inconclusive means small, poorly fitted or top-dose-only effect; inactive means no such curve, though single readings can be large or run the other way; further: nearly all actives have a fitted effect of over 65% in size
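IDH1-R132H (0.5 ug/mL) preincubated 30 min with compound, then NADPH (0.016 mM) and alpha-KG (2 mM) added; 80 min at RT, pH 7.5. Remaining NADPH coupled via diaphorase/resazurin to fluorescence (540/590 nm); concentration-response curves normalized to no-enzyme control.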
CXXC DNA block: blocks binding of human MLL CXXC domain to DNA; MLL-CXXC / FITC-HOXA9 DNA fluorescence polarization; hit rate 0.037% among 290,000; Potency, µM (doses to about 115 µM), most hits filed as inhibitors; AID 2662; active means well fitted inhibition curve with a large enough effect in the polarisation, with a control signal flat, not every such curve was filed as active; inconclusive means small, poorly fitted or top-dose-only effect, or effect the other way, or a change in a side signal; inactive means no such curve, though single readings can be large or run the other way; the % refers to the polarisation
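Purified MLL-CXXC (added from a 7 uM solution) was preincubated 5 min at ambient with pinned compounds in 50 mM Tris-HCl pH 7.5, 50 mM NaCl, 1 mM DTT, 0.05% BSA. Fluorescein-labeled HOX-A9 DNA (50 nM solution) followed, 30 min, then polarization read.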
Menin MLL FP FL: displaces fluorescein MLL peptide from human menin. 290,000 tested, under 10 active. Fluorescence polarization, fluorescein-MLL peptide displacement from menin. FP activity change, % at 61.4 µM; active means well fitted curve in the direction sought with a large enough effect in the polarisation, not every such curve was filed as active; inconclusive means small, poorly fitted or top-dose-only effect, or effect the other way, or a change in a side signal; inactive means no such curve, though single readings can be large or run the other way; the % refers to the polarisation
LDHA block: blocks human lactate dehydrogenase A. P00338. purified LDHA, NADH/diaphorase-resazurin fluorescence; active compounds read low. activity change, % (values are at about 110 or 230 µM). hit rate 0.15% among 480,000. AID 1347041; in the data active means activity change below about -30%; inconclusive means mostly about -25% to -30%
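Remaining NADH was detected by diaphorase (0.133 mg/mL) converting 37 µM resazurin to fluorescent resorufin, read at 0 and 20 minutes. The preceding 5-minute room-temperature reaction used 2 nM LDHA, 0.2 mM sodium pyruvate and 0.06 mM NADH at pH 7.4.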
A number is an active result; i = inactive; ? = inconclusive; nt = not tested or not shown; [ ] = another dose, or the depositor's remark. In the library only some 0.54% were active in any assay of this set; here they are far more common.

SMILES	Menin-MLL TR inh	Akt phos inh	IDH1 R132H inh	CXXC DNA block	Menin MLL FP FL	LDHA block
CCOc1ccc(NC(=O)CN2CCN(CC(=O)Nc3ccc(F)cc3)CC2)cc1	i	-117%	i	i	i	i
Cn1c(-c2ccccc2)csc1=N	nt	nt	nt	nt	nt	-49
CCCCNC(=O)CCC(=O)NCc1ccc(F)cc1	nt	nt	nt	nt	nt	i
COc1cc2c(cc1OC)C1=CC3(C(=O)Nc4ccc(F)cc43)C(C#N)=C(N)N1CC2 (configuration not stated)	nt	nt	nt	nt	nt	i
Cn1cc(C(=O)N2CCCN(S(=O)(=O)c3ccc(F)cc3)CC2)cn1	nt	nt	nt	nt	nt	i
CCc1ccc(NC(=O)CSc2nccn2-c2ccc(F)cc2)cc1	nt	nt	i	nt	nt	i
CC(Sc1cc(Cl)ccc1Cl)C(=O)NCCC(=O)N1CCCCC1 (configuration not stated)	nt	nt	nt	nt	nt	i
COC(=O)C1=C(CN2CCN(C)CC2)NC(=O)NC1c1ccc(C)cc1 (configuration not stated)	nt	nt	nt	nt	nt	i
CN(C)CCCNCC(=O)c1c(-c2ccccc2)n(C)c2ccccc12	nt	i	i	?	nt	-37
CCC(=O)Nc1ccccc1C(=O)OCc1ccc(C(=O)c2ccccc2)cc1	i	i	i	i	i	i
O=C1CCCC2=C1Sc1ccc(Cl)cc1N2	nt	i	i	?	?	i
O=C1CCC(C(=O)Nc2cccc(C(F)(F)F)c2)N1 (configuration not stated)	i[11.7 µM]	i	i	i	i	i
CCOc1ccc2[nH]c(=O)c(CN(Cc3ccccc3)C(=O)N3CCCC3)cc2c1	i	-132%	i	i	i	i
CCn1cnc2sc(C(=O)N(Cc3ccc(N(C)C)cc3)Cc3ccco3)c(C)c2c1=O	i	-109.5%	i	i	i	i
Cc1ccccc1-n1sc2cc(F)ccc2c1=O	i	i	i	i	i	i
O=C(CN1C(=O)C2CCCCC2C1=O)Nc1cccc(C(F)(F)F)c1 (configuration not stated)	nt	i	i	nt	nt	i
CCCN1C(=O)/C(=c2\sc3nc(=O)c(Cc4ccc(C)cc4)nn3c2=O)c2ccccc21	i	i	i	?	i	i
CNc1ncc(C(=O)c2ccc(Cl)c(Cl)c2)s1	i	i	i	i	i	i
COCCn1c(SCC(C)C)nc2c1c(=O)[nH]c(=O)n2C	nt	nt	nt	nt	nt	i
Cc1nc2ccccc2oc1=O	i	nt	nt	nt	i	nt
O=C(CCCc1ccccc1)c1ccc2c(c1)OCCO2	i	-125%	i	i	i	i
CCOC(=O)c1ccc(Oc2coc3cc(OCC=C(C)C)ccc3c2=O)cc1	nt	nt	nt	nt	nt	i
Cc1nnc(NC(=O)c2c(-c3ccccc3)noc2C)s1	i	i	i	i	i	i
COc1ccc(NC(=O)CSc2nnc(-c3cccs3)n2-c2ccccc2)cc1	?	-107%	i	i	i	i
O=C1c2ccsc2SCCN1Cc1ccc(Cl)cc1	i	-124%	i	i	i	i
SMILES	Menin-MLL TR inh	Akt phos inh	IDH1 R132H inh	CXXC DNA block	Menin MLL FP FL	LDHA block
Cc1ccc2nc(NC(=O)c3cccc(-c4cc5ccccc5oc4=O)c3)sc2c1	22µM	i	i	i	i	i
Cc1ccccc1NC(=O)CCC(=O)OCC(=O)c1ccc(-c2ccccc2)cc1	35µM	i	i	i	i	i
O=C(CCSc1ccc(Cl)cc1)c1cccs1	i	-107%	i	i	i	i
CCc1n[nH]c(=S)n1/N=C/c1ccc(NC(C)=O)cc1	i	i	i	i	i	i
C[n+]1c(/C=C/c2ccc3c(c2)OCO3)ccc2ccccc21	i	i	i	i	i	-33
Nc1nnc(CC(=O)N/N=C/c2cccc([N+](=O)[O-])c2)s1	i	i	i	i	i	i
Cc1nccn1CC(O)Cn1c2ccccc2c2ccccc21 (configuration not stated)	i	-101%	i	i	i	i
Cc1cc(C(=O)CSc2nc3ccccc3c(=O)n2C)c(C)n1Cc1ccc2c(c1)OCO2	i	-109%	i	i	?	i
N#Cc1c(N)nc2c3c(sc(=N)c2c1N)NC(=O)CC3c1ccccc1 (configuration not stated)	22µM	i	i	i	i	i
CCOC(=O)c1cn(C)nc1S(=O)(=O)N1CCOCC1	nt	nt	nt	nt	nt	i
O=S(=O)(c1ccccc1)N1CCN(c2cc(-c3ccccc3)nc3ncnn23)CC1	i	-88%	i	i	i	i
CC[n+]1ccc(C[n+]2ccccc2)c2ccccc21	i	i	i	i	i	-40
CC(=O)c1ccc(NC(=O)Cn2cnc3c2c(=O)n(C)c(=O)n3C)cc1	nt	nt	nt	nt	nt	i
COc1cc(C2CC(=O)Oc3c2c(=O)[nH]c2ccccc32)cc2c1OCO2 (configuration not stated)	nt	nt	nt	nt	nt	-38
Cc1cc(C(=O)CSc2nc3cc([N+](=O)[O-])ccc3o2)c(C)n1C(C)C	nt	nt	nt	nt	nt	i
CSCCC(NC(=O)OC(C)(C)C)C(=O)Oc1ccc2c(=O)c(-c3ccc4c(c3)OCCO4)coc2c1 (configuration not stated)	i	-85%	i	i	i	i
N#Cc1cccc(COC(=O)CCC(=O)c2ccc3c(c2)OCCCO3)c1	nt	nt	nt	nt	nt	i
O=C(c1cc(-c2cccc(Cl)c2)on1)N1CCSCC1	nt	nt	nt	nt	nt	i
COc1ccc2cc(C(=O)NC3CCN(C(=O)c4ccccc4)CC3)c(C)nc2c1	nt	nt	nt	nt	nt	i
Cc1ccc2nc(-c3ccc(NC(=O)CN(c4ccccc4C)S(C)(=O)=O)cc3)sc2c1	i	-107%	i	i	i	i
COc1cc(C(=O)CSc2ccc(Cl)cc2)cc(OC)c1OC	nt	nt	nt	nt	nt	i
CC(C)(C)c1n[nH]c(=S)n(/N=C/c2cccs2)c1=O	i	i	i	i	i	i
CCS(=O)(=O)N1CCCC(C(=O)NC2CCCC2)C1 (configuration not stated)	i	i	i	i	i	i
CNC(=O)c1c(NC(=O)Cc2coc3cc(C)ccc23)sc2c1CCCC2	nt	nt	nt	nt	nt	i
COc1ccccc1OC(C(=O)NC1CC1)c1ccccc1 (configuration not stated)	nt	nt	nt	nt	nt	-30
SMILES	Menin-MLL TR inh	Akt phos inh	IDH1 R132H inh	CXXC DNA block	Menin MLL FP FL	LDHA block
CC1CCCN(c2nc3c([nH]2)c(=O)n(C)c(=O)n3C)C1 (configuration not stated)	nt	nt	nt	nt	nt	i
O=c1c2cc(-c3ccccc3)sc2ncn1/N=C/c1ccco1	i	-106%	i	i	i	i
CCOC(=O)c1nnn(-c2nonc2N)c1-c1ccc(OC)cc1	i	-110%	i	i	i	i
N#C/C(=C(/O)COC(=O)CCCNC(=O)c1ccc(Cl)cc1)c1nc2ccccc2[nH]1	i	-102%	i	i	?	i
O=C(CCc1ncc(-c2ccccc2)o1)NCCc1ccc(F)cc1	nt	nt	nt	nt	nt	i
O=C(O)C(c1ccccc1)N1C(=O)/C(=C\c2ccc(-c3ccccc3Cl)o2)SC1=S (configuration not stated)	i	i	i	i	?	-30
Cc1ccc(C(CNC(=O)c2ccc(NC(=O)OC(C)(C)C)cc2)N2CCOCC2)o1 (configuration not stated)	nt	nt	nt	nt	nt	-34
COC(=O)c1ccccc1OCCCCN1CC(C)OC(C)C1 (configuration not stated)	i	i	i	i	i	-31
CN(C)c1ccc(CN(Cc2ccco2)C(=O)c2ccc(C(C)(C)C)cc2)cc1	nt	nt	nt	nt	nt	i
CCOC(=O)CC(NC(=O)c1cc2cc(Cl)ccc2oc1=O)c1ccccc1Cl (configuration not stated)	nt	nt	nt	nt	nt	i
